Screening data deposited in PubChem BioAssay by National Center for Advancing Translational Sciences (NCATS).
Hits are enriched below; roughly 6.9% of the tested compounds scored in any of these assays.
SW480 rerep: A quantitative high throughput screen for small molecules that induce DNA re-replication in SW480 colon adenocarcinoma cells. SW480 DNA re-replication, Hoechst DNA content imaging, 48 h. Potency, µM (titrated, usually from 46.1 µM), for inactives: at the highest dose re-replication activation, actives largely listed as activators. 1.8% of 340,000 active; also: potency is read from the fitted curve at half-maximal effect; % of control where 0% means no effect; nearly all actives have a fitted effect of over 55% in size
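Treated cells incubate 48 hr (37 C, 5% CO2), are stained 40 min with Hoechst, and nuclear fluorescence is enumerated; a rise in nuclei with high DNA signal marks re-replication.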
Vif-A3G inh: qHTS for Inhibitors of Vif-A3G Interactions: qHTS; DNA dC->dU-editing enzyme APOBEC-3G (Homo sapiens), Q9HC16; HeLa A3G-eYFP + Vif (tagged APOBEC3G with the HIV-1 protein that degrades it), YFP fluorescence, overnight; Potency, µM (doses to about 46.1 µM), for inactives: top-dose activity, negative = active, hits mostly inhibitors; 0.076% of 410,000 active; AID 602310, 2012; also: potency is read from the fitted curve at half-maximal effect; % is scaled to controls: 0 for no effect and ±100 for the full control effect; nearly all actives have a fitted effect of over 60% in size
Target sequence (Q9HC16 whole entry, looked up): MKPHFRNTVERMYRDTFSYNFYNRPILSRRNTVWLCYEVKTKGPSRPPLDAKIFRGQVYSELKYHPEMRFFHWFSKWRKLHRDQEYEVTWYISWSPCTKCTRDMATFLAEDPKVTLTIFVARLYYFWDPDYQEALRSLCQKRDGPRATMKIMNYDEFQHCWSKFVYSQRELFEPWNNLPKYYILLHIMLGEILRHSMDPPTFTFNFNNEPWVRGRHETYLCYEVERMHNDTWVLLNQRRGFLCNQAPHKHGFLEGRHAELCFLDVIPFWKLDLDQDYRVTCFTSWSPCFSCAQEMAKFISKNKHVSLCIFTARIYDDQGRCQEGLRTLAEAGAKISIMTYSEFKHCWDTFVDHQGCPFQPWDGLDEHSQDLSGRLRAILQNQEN
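Read-out is eYFP fluorescence (Ex 488/Em 500-530) from Vif-expressing HeLa A3G-eYFP cells; more signal means A3G escaped Vif-mediated degradation. Cells plated overnight, compound pinned in, incubated overnight at 37 deg C.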
Vif-APOBEC3F blk: qHTS for Inhibitors of Vif-A3F Interactions: qHTS | 0.2% of 390,000 active | HeLa A3F-eYFP + Vif (tagged APOBEC3F with the HIV-1 protein that degrades it), YFP fluorescence increase | Potency, µM (series often up to 46.1 µM), for the others: at the highest dose activity, negative = active | AID 602313, 2012; also: potency is read from the fitted curve at half-maximal effect; % of control where 0% means no effect; nearly all actives have a fitted effect of over 65% in size
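Fluorescence increase (Ex 488/Em 500-530) after overnight compound treatment at 37 deg C flags inhibition of Vif-driven A3F-eYFP loss in stable HeLa A3F-eYFP/Vif cells seeded overnight beforehand.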
IL-1B inflam inh: qHTS for Inhibitors of Inflammasome Signaling: IL-1-beta AlphaLISA Primary Screen; THP-1 LPS/ATP IL-1B secretion, AlphaLISA, 16 h; hits give low values; activity change, % at 57.5 µM; 4.7% of 360,000 active; AID 743279, 2014; in the data active = activity change below about -50%; inconclusive = mostly about -30% to -49%; also: % is scaled to controls: 0 for no effect and ±100 for the full control effect
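THP-1 cells pretreated 1 hr with compounds (up to 57.5 uM final), then stimulated with LPS (250 ng/mL final) plus ATP (1.25 mM final); secreted IL-1B measured by AlphaLISA after 16 hr, decreased signal indicating inhibition.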
Giardia kill: Small Molecules that selectively kill Giardia lamblia: qHTS; 0.15% of 340,000 active; AID 540267, 2011; activity change, % at 7.66 µM, hits read low; Giardia lamblia trophozoite viability; in the data active = activity change below about -80%; inconclusive = between about -30% and that limit;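 also: parasites exposed to compound for two days anaerobically before the ATP read; % is scaled to controls: 0 for no effect and ±100 for the full control effect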
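ATP-content bioluminescence gauges trophozoite survival. Cells (100/well) receive compound and incubate anaerobically for 48 hrs at 37 deg C; detection reagent follows for 15-30 min at room temperature.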
MCF10A rerep: A quantitative high throughput screen for small molecules that induce DNA re-replication in MCF 10a normal breast cells; MCF 10A DNA re-replication, Hoechst nuclear intensity, 48 h; 2.9% of 350,000 active; Potency, µM (highest dose often 46.1 µM), for the others: at the top dose activity, positive = re-replication, most hits filed as activators; also: potency is read from the fitted curve at half-maximal effect; % of control where 0% means no effect; nearly all actives have a fitted effect of over 50% in size
Active calls of the source: *; ? = inconclusive; / = no result given; ! = not confirmed by another sample. Unless noted, calls follow the shape of the dose curve; as a rule, active = well fitted curve in the direction sought with a large enough effect; inconclusive = small, poorly fitted or top-dose-only effect, or another doubt; inactive = no such curve, though single readings can be large; an effect the other way counts as inactive or inconclusive.

SMILES	SW480 rerep	Vif-A3G inh	Vif-APOBEC3F blk	IL-1B inflam inh	Giardia kill	MCF10A rerep
CCCCN(CCCN)c1ccc(Br)cn1	/	/	/	/	-8.9	/
COc1cc(NC(=O)c2cccs2)ccc1NC(=O)Cc1ccccc1	0.6%	-0.3%	3.8%	-16.7	3.4	?
CC1CCN(CC(=O)Nc2ccc(S(=O)(=O)N3CCCC(C)C3)cc2)CC1 (centres undefined)	-14.1%	-0.2%	-15.5%	-50.7*	13.5	20.2%
Cc1ccc(C2=NN(C(=O)CCl)C(c3ccco3)C2)o1 (centres undefined)	?	?	8.3%	-94.5*	27.4	20.6µM*
COc1ccc(NC(=O)Cn2c(=O)n(CCc3ccccc3)c(=O)c3c4c(sc32)CCCC4)cc1	/	2.1%	3.3%	/	/	/
CN(Cc1cccc(Cl)c1)C(=O)C1CCN(C(=O)Nc2ccccc2)CC1	-3.6%	1.5%	0.6%	-21.8	-4.8	10.0%
CCC[C@@H]1O[C@@H]2C[C@@H]3[C@H]4CCC5=CC(=O)C=C[C@@]5(C)[C@H]4[C@H](O)C[C@@]3(C)[C@@]2(C(=O)CO)O1	-1.0%	/	/	/	/	2.6%
CN1CCN(C(=S)NC(CC(=O)c2ccccc2)c2ccccc2)CC1 (centres undefined)	-41.4%	-3.4%	3.5%	-51.8*	3.1	-22.4%
CCOC(=O)c1cc2c(nc1C)-c1cc(Cl)cc(Cl)c1OC2O (centres undefined)	?	2.1%	0.3%	12.5	-13.6	18.4µM*
CC(NC(=O)c1cccnc1)C(=O)N1CCCCC1 (centres undefined)	-0.6%	1.6%	1.0%	0.0	-9.7	-2.4%
N=c1c2c(ncn1Cc1ccco1)Oc1ccc3ccccc3c1C2c1ccccc1 (centres undefined)	?	?	2.2%	-61.6*	-7.6	16.4µM*
CCN(CC)S(=O)(=O)c1ccc(N2CCCCC2)c(NC(=O)/C(C#N)=C/c2ccc(OC)cc2)c1	-3.4%	0.0%	-1.3%	-8.8	-11.6	14.9%
COc1cc(NC(=O)c2cc3ccccc3cc2OC)ccc1NC(=O)c1cccs1	?	-13.9%	-3.0%	-69.3*	17.9	?
COCCNC(=O)c1ccccc1NC(=O)CCSc1ccccc1	17.5%	1.3%	6.6%	19.6	15.0	1.3µM*
N#CCc1nc2ccc(S(=O)(=O)N3CCOCC3)cc2s1	150.1%	?	?	-4.6	-8.9	13µM*
COCCNC(=O)CCN1C(=O)c2cccnc2Oc2ccc(C)cc21	/	0.1%	-7.1%	/	/	/
CN1CCN(CCCN2c3ccccc3Sc3ccc(Cl)cc32)CC1	38.1%	1.6%	10.3%	-64.0*!	3.3	11.6µM*
COc1ccccc1-c1cc2nc(C)c(CCC(=O)NCCc3cccc(C)c3)c(C)n2n1	/	-3.4%	2.6%	/	/	/
Cc1cc(-c2ccc(N3CCOCC3)cc2)nc2ccccc12	?	?	?	-13.2	0.4	20.6µM*
COc1ccc(C2=NN(C(=O)CSc3nnc(C)n3C)C(c3ccco3)C2)cc1 (centres undefined)	-89.5%	-2.6%	0.6%	-2.5	8.9	10.4%
CC(NC(=O)c1ccc2c(c1)N(Cc1cccc(F)c1)C(=O)c1ccccc1S2)c1ccccc1 (centres undefined)	/	-0.4%	-0.2%	/	/	/
CCOc1ccc(CCNC(=O)c2sc3nc4n(c(=O)c3c2C)CCCC4)cc1	/	-0.9%	-2.9%	/	/	/
C(=C\c1ccccn1)/c1ccccn1	?	-4.3%	-3.6%	-6.0	-2.9	8.8%
CCn1cc(C(=O)OCC(=O)Nc2cc(OC)cc(OC)c2)c(=O)c2ccc(C)nc21	/	-1.9%	-18.1%	/	/	/
COc1ccc(-c2cc(C(F)(F)F)n3nc(C(=O)Nc4c(C)n(C)n(-c5ccccc5)c4=O)cc3n2)cc1	20.3%	-0.9%	3.3%	-0.8	-21.0	18.4µM*
N#Cc1cc2[nH]c3ccccc3c2[n+](-c2ccc([N+](=O)[O-])cc2)c1N	-5.6%	3.5%	-2.0%	-97.5*	0.7	2.3%
COc1ccc(S(=O)(=O)N2CCN(CC(=O)Nc3ccc(C)c(F)c3)CC2)cc1	-3.6%	0.8%	-2.7%	-61.2*	12.4	-2.2%
